PLK1 PBD inh – inhibitors of human PLK1 polo-box domain binding; 2.8% of 360,000 active; Plk1 PBD binding of FITC phosphopeptide, fluorescence polarization; P53350; Potency, µM, without a hit: max response, negative = inhibition, most hits filed as inhibitors; also: series mostly up to about 57 µM; % is scaled to controls: 0 for no effect and ±100 for the full control effect; nearly all actives have a fitted effect of over 65% in size
Target sequence (P53350 whole entry, looked up, the tested form may be a part): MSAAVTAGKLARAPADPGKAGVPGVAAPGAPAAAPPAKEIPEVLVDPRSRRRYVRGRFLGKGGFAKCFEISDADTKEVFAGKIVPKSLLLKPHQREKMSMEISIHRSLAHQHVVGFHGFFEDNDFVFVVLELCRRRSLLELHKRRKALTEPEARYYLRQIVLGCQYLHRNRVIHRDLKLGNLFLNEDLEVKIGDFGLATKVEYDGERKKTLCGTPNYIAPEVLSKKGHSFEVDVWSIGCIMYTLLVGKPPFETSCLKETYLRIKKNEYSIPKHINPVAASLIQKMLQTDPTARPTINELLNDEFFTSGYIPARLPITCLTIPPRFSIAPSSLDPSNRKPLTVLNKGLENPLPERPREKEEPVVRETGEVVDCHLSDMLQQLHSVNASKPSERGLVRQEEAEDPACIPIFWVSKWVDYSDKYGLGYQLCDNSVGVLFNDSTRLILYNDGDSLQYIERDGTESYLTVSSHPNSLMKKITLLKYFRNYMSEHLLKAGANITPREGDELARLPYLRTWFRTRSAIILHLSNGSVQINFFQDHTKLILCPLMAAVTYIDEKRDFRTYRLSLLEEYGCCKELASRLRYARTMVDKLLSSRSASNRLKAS
HP1b chromo inh – HP1-beta chromodomain-methylated histone interaction inhibition. AlphaScreen HP1-beta / biotin-H3K9me3 peptide binding. 0.56% of 390,000 active. P83916. Potency, µM (titrated, usually from 114 µM), without a hit: at the top dose activity change, negative = inhibition, actives largely listed as inhibitors; also: nearly all actives have a fitted effect of over 70% in size
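Compound inhibition of the preformed complex between 50 nM HP1-beta and 50 nM biotinylated H3K9me3 peptide was read by AlphaScreen. Buffer was PBS pH 7.4 with 0.01% Tween-20. Incubations ran 30 min at room temperature, with 10 ug/mL donor/acceptor beads.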
BAZ2B block – blocks human BAZ2B | AlphaScreen BAZ2B-H3K14Ac peptide displacement | Potency, µM (top dose mostly 114 µM), for the others: at the highest dose activity change, negative = inhibition, usual class: inhibitors | 4.4% of 360,000 active | AID 504333; also: % is scaled to controls: 0 for no effect and ±100 for the full control effect; nearly all actives have a fitted effect of over 60% in size
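AlphaScreen displacement of biotin-H3(5-23)K14Ac peptide (50 nM final) from BAZ2B (50 nM final) in PBS pH 7.4, 0.01% Tween-20; complex preformed 30 min RT, then compounds (top 110 uM) 30 min RT, beads 20 min dark.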
G9a inh – G9a (human) methyltransferase inhibition; Potency, µM (doses to about 102 µM), for inactives: top-dose activity, negative = inhibition, actives largely listed as inhibitors; Q96KQ7; AID 504332; 8.8% of 350,000 active; G9a H3K9 monomethylation, AlphaScreen, 2 h; also: % is scaled to controls: 0 for no effect and ±100 for the full control effect; nearly all actives have a fitted effect of over 75% in size
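G9a (20 nM) preincubated 15 min RT with compounds, then 500 nM biotinylated H3K9 peptide and 20 uM SAM added; 2 h RT reaction. Monomethyl-H3K9 product detected by AlphaScreen with anti-H3K9me1 antibody, streptavidin donor and anti-rabbit IgG acceptor beads.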
JMJD2A Tudor – JMJD2A Tudor domain (human) inhibition; Potency, µM (highest dose often 114 µM), inactives show at the top dose activity change, negative = inhibition, actives largely listed as inhibitors; O75164; 4.4% of 390,000 active; AID 504339; AlphaScreen JMJD2A-Tudor / H3K4me3 peptide binding; also: % is scaled to controls: 0 for no effect and ±100 for the full control effect; nearly all actives have a fitted effect of over 50% in size
VDR inhibitor – vitamin D3 receptor (human) inhibition; Potency, µM, without a hit: max response, negative = inhibition, actives largely listed as inhibitors; P11473; 0.93% of 400,000 active; VDR-SRC2-3 peptide fluorescence polarization, 2 h; also: % is scaled to controls: 0 for no effect and ±100 for the full control effect
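Reagent solutions, kept cold and dark, are dispensed first; compounds are then pinned in at 23 nl, plates briefly spun, and incubated 2 h at ambient temperature. Inhibition of VDR–SRC2-3 peptide binding is read by fluorescence polarization.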
An asterisk follows results filed as active; ? = inconclusive; . = no result given; [ ] = another dose, or the depositor's remark. The list is not random: actives were taken first. Their share in the collection is about 11%. Calls follow the shape of the dose curve; as a rule, active = well fitted curve in the direction sought with a large enough effect; inconclusive = small, poorly fitted or top-dose-only effect, or another doubt; inactive = no such curve, though single readings can be large; an effect the other way counts as inactive or inconclusive. Potency is read from the fitted curve at half-maximal effect.

SMILES	PLK1 PBD inh	HP1b chromo inh	BAZ2B block	G9a inh	JMJD2A Tudor	VDR inhibitor
CCN(CC)CCNC(=O)c1nn(-c2ccc(Cl)cc2)c2c1CCc1cc(OC)ccc1-2	3%	-7%	.	.	?	-2%
O=C(NCc1ccc(F)cc1)C1CCCN(c2cnccn2)C1 (configuration not stated)	3%	42%	-15%	9%	19%	2%
COc1ccc2c(c1)c(=O)oc1cc(OCC(=O)N3CCCC(C)C3)ccc12 (configuration not stated)	-7%	13%	-1%	0%[12.7 µM]	-24%	3%
COc1ccc(/C=N\Nc2ccccn2)c(OC)c1	-1%	34%	-4%	0%[59 µM]	-12%	-1%
COCCn1nnnc1C(c1ccccn1)N1CCN(c2cc(Cl)ccc2C)CC1 (configuration not stated)	-2%	21%	?	?	?	7%
CCOC(=O)c1c(N)sc(C)c1-c1ccccc1	.	.	.	18µM*	.	?
CCOc1cccc2sc(N(CCCN(C)C)C(=O)c3ccc(S(=O)(=O)N(C)c4ccccc4)cc3)nc12	5%	-19%	?	56µM*	?	4%
CCC(=O)N1Cc2cc(C(=O)N(C)C)nc(-c3cccc(-c4cncnc4)c3)c2[C@@H]1CCO	-3%	.	.	.	.	.
COc1ccc(/C(O)=C2\C(=O)C(=O)N(CCN(C)C)C2c2cccc(OC)c2OC)cc1Cl (configuration not stated)	?	3%	?	45µM*	?	-2%
O=C(NNC(=O)c1ccccc1Br)c1ccc2nc[nH]c2c1	-19%	-7%	50µM*	.	?	-11%
C=CCn1c(=S)[nH]c2sccc2c1=O	-18%	15%	3%	13µM*	?	15%
COc1ccc(OC)c(C2/C(=C(\O)c3ccc(OC)c(Cl)c3)C(=O)C(=O)N2CCN(C)C)c1 (configuration not stated)	-3%	26%	-35%	2%[12.7 µM]	-28%	-1%
COc1cccc(C(=O)NCc2cn3ccccc3n2)c1	.	-4%	-19%	?	?	5%
Cc1nnc(NC(=O)CSCc2cc(=O)c3cc(Cl)ccc3[nH]2)s1	.	23%[57 µM]	0%	4%[59 µM]	-12%	11%
COc1ccc(/C=C(\NC(=O)c2ccc(C)cc2)C(=O)NCCCn2ccnc2)cc1OC	-7%	-11%	50µM*	6%	-29%	-3%
CC(=O)c1sc(N/N=C2\CC3CC2C(C)C3(C)C)nc1C (configuration not stated)	-25%	-12%	?	40µM*	?	22%
O=c1cnnc(N/N=C/C2CC=CCC2)[nH]1 (configuration not stated)	3%	40%	8.9µM*	56%	32µM*	-4%
c1ccc(-c2cn(C[C@H]3CC[C@@H]([C@@H]4CC[C@H](Cn5cc(-c6ccccn6)nn5)O4)O3)nn2)nc1	4%	33%	0.71µM*	?	3.2µM*	2%
Cn1c(=O)c2ccccc2n(CC(=O)NCCC2=CCCCC2)c1=O	-5%	10%	0%	28µM*	1%	7%
CN(C1=C(N2CCOCC2)C(=O)c2ccccc2C1=O)c1ccccc1	-13%	35µM*	10µM*	10µM*	16µM*	-2%
COC(=O)/C=C/C(=O)Nc1cccc(C(F)(F)F)c1	-11%	41%	7%	1%[59 µM]	-5%	-20%
O=C(c1ccc2c(=O)n(Cc3ccccc3)c(=S)[nH]c2c1)N1CCOCC1	1%	35%	-2%	?	-4%	9%
OCCNc1cnc2ccccc2n1	12µM*	-2%	-11%	3%	-29%[11.4 µM]	?
COc1ccc(CN(Cc2ccco2)C(=O)COc2ccc(Cl)cc2C)cc1	.	67%	32%	69%[59 µM]	3%	8%
Cc1ccc(Cl)cc1NC(=O)Cn1c(=O)n(Cc2ccccc2)c(=O)c2oc3ccccc3c21	.	28%	-9%	-2%[59 µM]	-4%	4%
SMILES	PLK1 PBD inh	HP1b chromo inh	BAZ2B block	G9a inh	JMJD2A Tudor	VDR inhibitor
Nn1c(SCc2c(F)cccc2F)nnc1-c1ccccn1	-6%	-5%	13µM*	-36%	8.9µM*	-4%
Nc1nnc(SC2CC(=O)N(c3ccccc3)C2=O)s1 (configuration not stated)	30µM*	?	7%	8.9µM*	45µM*	-10%
Cc1cccn2c(=O)c(/C=C(\C#N)S(=O)(=O)c3ccccc3)c(N3CCN(C)CC3)nc12	-6%	-1%	-33%	?	-25%	-8%
CC[C@@H]1CC=C[C@H]2[C@H]1C(=O)N(Cc1ccccc1)[C@H]2c1ccc2ccccc2c1	.	.	-13%	37%[59 µM]	.	.
CCN(CC)c1ccc(NC(=O)CSc2n[nH]c(-c3ccco3)n2)cc1	0%	-35%	40µM*	4.5µM*	?	1%
S=c1[nH]c(-c2ccc(Br)cc2)cn1CCc1ccccc1	-4%	26%	-15%	29%[59 µM]	-6%	-19%
CCCCN(C(=O)C(C)Oc1ccc(Cl)cc1)c1c(N)n(CCCC)c(=O)[nH]c1=O (configuration not stated)	-9%	10%	11%	50µM*	4%	-5%
Cc1ccc(C(=O)Oc2csc(=S)n2C(=O)c2ccc(C)cc2)cc1	3µM*	-7%	?	1.1µM*	?	-30%
COC(=O)C1=CN(c2cccc(Cl)c2)C=C(C(=O)OC)C1c1cccc(OC)c1	-3%	115%	40%	197%	60%	-5%
Cc1ccc(NC(=O)c2c(NC(=O)c3ccc(F)cc3)sc3c2CCCC3)cc1C	.	-12%	-7%	?	-31%	79µM*
CCCCC1OC23CCCCC2C(C#N)(C#N)C1(C#N)C(=N)O3 (configuration not stated)	-7%	23%	?	-29%[59 µM]	-14%	-2%
Cc1oc2ncn(C)c(=O)c2c1C(=O)N1CCN(c2ccc(Cl)cc2)CC1	.	-2%	11%[57.1 µM]	1%[59 µM]	-19%	-1%
C[C@@H]1CN([C@@H](C)CO)C(=O)c2cc(Br)cnc2O[C@H]1CN(C)C(=O)c1ccccc1F	0%	.	.	.	.	.
COc1ccc(C2=Nn3c(nnc3-c3ccccc3OC)SC2)cc1	.	.	.	.	-12%	.
CNC(=O)CSc1ncnc2c1cnn2-c1ccccc1	-1%	35%	.	-27%	4%	-13%
CCc1nn(CC(=O)NC2CC2)c(=O)c2cc3ccccc3n12	.	64%	27%	26%[59 µM]	0%	1%
CCn1cc(C(=O)O)c(=O)c2cc(F)c(N3CCN(S(=O)(=O)c4ccc(Br)cc4)CC3)cc21	.	.	8%	-2%	.	.
CCOc1cc(NS(=O)(=O)c2ccc(NC(C)=O)cc2)c(OCC)cc1NC(=O)c1cccs1	3%	24%	-5%	-13%[59 µM]	8%	-6%
O=C(c1ccccc1)c1ccccc1C(=O)N1CCOCC1	1%	12%	-4%	20%[59 µM]	-11%	4%
NS(=O)(=O)c1ccc(N=Nc2ccc(=O)[nH]c2O)cc1	27µM*	50µM*	45µM*	-31%[2.33 µM]	35µM*	-5%
Cc1ccc(C)c(NC(=O)CCN2CCN(C)CC2)c1	-9%	16%	-6%	12%	-14%	-11%
c1cc2c(cnc3cscc32)s1	1%	41%	-37%	14µM*	-10%	20%
